Test results taken from the supplement of paper PMC7765376.
Counter-ions that a name gives are not always drawn. Whole data set: some 1,500 compounds, median “Excess HSA synergy score (sum over dose matrix of excess over highest single agent)” near 43, cut for the lowest 2% near -900. The full list was thinned out, with the lowest values kept by preference.

Test system: PEO-1
Assay: Excess HSA synergy score (sum over dose matrix of excess over highest single agent) (score (summed % response)); higher = less synergy / more antagonism (negative = synergy)
Settings: 72 h, read-out: viability/apoptosis luminescence (CellTiter-Glo or Caspase3-Glo / not stated per table)
[1] = matrix design: 6x6, 5-fold dilutions (primary screen)
[2] = matrix design: 10x10, 9-step dilutions (confirmatory)

Row | SMILES | Excess HSA synergy score [1] | Excess HSA synergy score [2]
1 | N#CCNC(=O)c1ccc(-c2ccnc(Nc3ccc(N4CCOCC4)cc3)n2)cc1 [Momelotinib] + CC[C@H](NC(=O)[C@H](C)NC)C(=O)N1C[C@@H](O)C[C@H]1Cc1c(-c2[nH]c3cc(F)ccc3c2C[C@@H]2C[C@H](O)CN2C(=O)[C@H](CC)NC(=O)[C@H](C)NC)[nH]c2cc(F)ccc12 [Birinapant] | -152 | –
2 | Nc1cccc(-c2cc3c(Oc4cccc(O)c4)ncnc3[nH]2)c1 + CC[C@H](NC(=O)[C@H](C)NC)C(=O)N1C[C@@H](O)C[C@H]1Cc1c(-c2[nH]c3cc(F)ccc3c2C[C@@H]2C[C@H](O)CN2C(=O)[C@H](CC)NC(=O)[C@H](C)NC)[nH]c2cc(F)ccc12 [Birinapant] | 63.5 | –
3 | Cc1nc(N)sc1-c1ccnc(Nc2ccc(N3CCOCC3)cc2)n1 + CC[C@H](NC(=O)[C@H](C)NC)C(=O)N1C[C@@H](O)C[C@H]1Cc1c(-c2[nH]c3cc(F)ccc3c2C[C@@H]2C[C@H](O)CN2C(=O)[C@H](CC)NC(=O)[C@H](C)NC)[nH]c2cc(F)ccc12 [Birinapant] | 9.08 | –
4 | O=c1cc(-c2ccccc2)oc2cc(O)cc(O)c12 [5,7-Dihydroxyflavone] + CC[C@H](NC(=O)[C@H](C)NC)C(=O)N1C[C@@H](O)C[C@H]1Cc1c(-c2[nH]c3cc(F)ccc3c2C[C@@H]2C[C@H](O)CN2C(=O)[C@H](CC)NC(=O)[C@H](C)NC)[nH]c2cc(F)ccc12 [Birinapant] | -131 | –
5 | C=CC(=O)Nc1cccc(Sc2nc(Nc3ccc(N4CCN(C)CC4)cc3)ncc2Cl)c1 + CC[C@H](NC(=O)[C@H](C)NC)C(=O)N1C[C@@H](O)C[C@H]1Cc1c(-c2[nH]c3cc(F)ccc3c2C[C@@H]2C[C@H](O)CN2C(=O)[C@H](CC)NC(=O)[C@H](C)NC)[nH]c2cc(F)ccc12 [Birinapant] | 73.6 | –
6 | COc1cc([C@@H]2c3cc4c(cc3[C@@H](O[C@@H]3O[C@@H]5CO[C@@H](C)O[C@H]5[C@H](O)[C@H]3O)[C@H]3COC(=O)[C@H]23)OCO4)cc(OC)c1O [Etoposide] + CC[C@H](NC(=O)[C@H](C)NC)C(=O)N1C[C@@H](O)C[C@H]1Cc1c(-c2[nH]c3cc(F)ccc3c2C[C@@H]2C[C@H](O)CN2C(=O)[C@H](CC)NC(=O)[C@H](C)NC)[nH]c2cc(F)ccc12 [Birinapant] | -89.6 | –
7 | Cc1cc(Nc2cc(N3CCN(C)CC3)nc(Sc3ccc(NC(=O)C4CC4)cc3)n2)n[nH]1 [Tozasertib] + CC[C@H](NC(=O)[C@H](C)NC)C(=O)N1C[C@@H](O)C[C@H]1Cc1c(-c2[nH]c3cc(F)ccc3c2C[C@@H]2C[C@H](O)CN2C(=O)[C@H](CC)NC(=O)[C@H](C)NC)[nH]c2cc(F)ccc12 [Birinapant] | -170 | –
8 | CC(C)(C)[C@H](NC(=O)c1ccc(N)c(Cl)c1)C(=O)N1CCC[C@H]1C(=O)N[C@H](C#N)CC(=O)O + CC[C@H](NC(=O)[C@H](C)NC)C(=O)N1C[C@@H](O)C[C@H]1Cc1c(-c2[nH]c3cc(F)ccc3c2C[C@@H]2C[C@H](O)CN2C(=O)[C@H](CC)NC(=O)[C@H](C)NC)[nH]c2cc(F)ccc12 [Birinapant] | 307 | –
9 | NC(=O)c1cnc(-c2ccc(C3(N)CCC3)cc2)c(-c2ccccc2)c1 + CC[C@H](NC(=O)[C@H](C)NC)C(=O)N1C[C@@H](O)C[C@H]1Cc1c(-c2[nH]c3cc(F)ccc3c2C[C@@H]2C[C@H](O)CN2C(=O)[C@H](CC)NC(=O)[C@H](C)NC)[nH]c2cc(F)ccc12 [Birinapant] | 61.1 | –
10 | Cn1cc(C[C@@H](N)C(=O)O)c2ccccc21 [Indoximod] + CC[C@H](NC(=O)[C@H](C)NC)C(=O)N1C[C@@H](O)C[C@H]1Cc1c(-c2[nH]c3cc(F)ccc3c2C[C@@H]2C[C@H](O)CN2C(=O)[C@H](CC)NC(=O)[C@H](C)NC)[nH]c2cc(F)ccc12 [Birinapant] | 168 | –
11 | COc1cc([C@@H]2c3cc4c(cc3[C@@H](O[C@@H]3O[C@@H]5CO[C@@H](c6cccs6)O[C@H]5[C@H](O)[C@H]3O)[C@H]3COC(=O)[C@H]23)OCO4)cc(OC)c1O [Teniposide] + CC[C@H](NC(=O)[C@H](C)NC)C(=O)N1C[C@@H](O)C[C@H]1Cc1c(-c2[nH]c3cc(F)ccc3c2C[C@@H]2C[C@H](O)CN2C(=O)[C@H](CC)NC(=O)[C@H](C)NC)[nH]c2cc(F)ccc12 [Birinapant] | -151 | -1360
12 | CCCS(=O)(=O)Nc1ccc(F)c(C(=O)c2c[nH]c3ncc(Cl)cc23)c1F + CC[C@H](NC(=O)[C@H](C)NC)C(=O)N1C[C@@H](O)C[C@H]1Cc1c(-c2[nH]c3cc(F)ccc3c2C[C@@H]2C[C@H](O)CN2C(=O)[C@H](CC)NC(=O)[C@H](C)NC)[nH]c2cc(F)ccc12 [Birinapant] | -164 | –
13 | c1cc(-c2sc(-c3ccncc3)c(-c3ccncc3)c2-c2ccncc2)ccn1 + CC[C@H](NC(=O)[C@H](C)NC)C(=O)N1C[C@@H](O)C[C@H]1Cc1c(-c2[nH]c3cc(F)ccc3c2C[C@@H]2C[C@H](O)CN2C(=O)[C@H](CC)NC(=O)[C@H](C)NC)[nH]c2cc(F)ccc12 [Birinapant] | 153 | –
14 | Cc1ccc(-c2ncn(-c3ccc(Nc4nccc(-c5cccc(N6CCOCC6)c5)n4)cc3)n2)cn1 + CC[C@H](NC(=O)[C@H](C)NC)C(=O)N1C[C@@H](O)C[C@H]1Cc1c(-c2[nH]c3cc(F)ccc3c2C[C@@H]2C[C@H](O)CN2C(=O)[C@H](CC)NC(=O)[C@H](C)NC)[nH]c2cc(F)ccc12 [Birinapant] | 108 | -998
15 | COc1ccc(-c2cc3nccn3c(Nc3ncccc3C(N)=O)n2)cc1OC + CC[C@H](NC(=O)[C@H](C)NC)C(=O)N1C[C@@H](O)C[C@H]1Cc1c(-c2[nH]c3cc(F)ccc3c2C[C@@H]2C[C@H](O)CN2C(=O)[C@H](CC)NC(=O)[C@H](C)NC)[nH]c2cc(F)ccc12 [Birinapant] | 38 | –
16 | CN1CCc2c(c3ccccc3n2Cc2ccc(C(=O)NO)cc2)C1 [Tubastatin A] + CC[C@H](NC(=O)[C@H](C)NC)C(=O)N1C[C@@H](O)C[C@H]1Cc1c(-c2[nH]c3cc(F)ccc3c2C[C@@H]2C[C@H](O)CN2C(=O)[C@H](CC)NC(=O)[C@H](C)NC)[nH]c2cc(F)ccc12 [Birinapant] | -71.8 | –
17 | C=C1CC[C@@H]2[C@](C)(CO)[C@H](O)CC[C@@]2(C)[C@@H]1C/C=C1/C(=O)OC[C@H]1O [Andrographolide] + CC[C@H](NC(=O)[C@H](C)NC)C(=O)N1C[C@@H](O)C[C@H]1Cc1c(-c2[nH]c3cc(F)ccc3c2C[C@@H]2C[C@H](O)CN2C(=O)[C@H](CC)NC(=O)[C@H](C)NC)[nH]c2cc(F)ccc12 [Birinapant] | 12.7 | –
18 | COc1ccc(C(C)=O)c(O)c1 [Paeonol] + CC[C@H](NC(=O)[C@H](C)NC)C(=O)N1C[C@@H](O)C[C@H]1Cc1c(-c2[nH]c3cc(F)ccc3c2C[C@@H]2C[C@H](O)CN2C(=O)[C@H](CC)NC(=O)[C@H](C)NC)[nH]c2cc(F)ccc12 [Birinapant] | 176 | –
19 | NC1(c2ccc(-c3nc4ccn5c(=O)[nH]nc5c4cc3-c3ccccc3)cc2)CCC1 + CC[C@H](NC(=O)[C@H](C)NC)C(=O)N1C[C@@H](O)C[C@H]1Cc1c(-c2[nH]c3cc(F)ccc3c2C[C@@H]2C[C@H](O)CN2C(=O)[C@H](CC)NC(=O)[C@H](C)NC)[nH]c2cc(F)ccc12 [Birinapant] | 208 | –
20 | Cn1cc(CNCC2CCN(c3ncc(C(=O)NO)cn3)CC2)c2ccccc21 [Quisinostat] + CC[C@H](NC(=O)[C@H](C)NC)C(=O)N1C[C@@H](O)C[C@H]1Cc1c(-c2[nH]c3cc(F)ccc3c2C[C@@H]2C[C@H](O)CN2C(=O)[C@H](CC)NC(=O)[C@H](C)NC)[nH]c2cc(F)ccc12 [Birinapant] | -161 | -1370
21 | CN(C)C(=O)c1ccc(S(=O)(=O)c2ccc(NC(=O)[C@@](C)(O)C(F)(F)F)c(Cl)c2)cc1 + CC[C@H](NC(=O)[C@H](C)NC)C(=O)N1C[C@@H](O)C[C@H]1Cc1c(-c2[nH]c3cc(F)ccc3c2C[C@@H]2C[C@H](O)CN2C(=O)[C@H](CC)NC(=O)[C@H](C)NC)[nH]c2cc(F)ccc12 [Birinapant] | 50.1 | –
22 | Cc1nc(Nc2ncc(C(=O)Nc3c(C)cccc3Cl)s2)cc(N2CCN(CCO)CC2)n1 [Dasatinib] + CC[C@H](NC(=O)[C@H](C)NC)C(=O)N1C[C@@H](O)C[C@H]1Cc1c(-c2[nH]c3cc(F)ccc3c2C[C@@H]2C[C@H](O)CN2C(=O)[C@H](CC)NC(=O)[C@H](C)NC)[nH]c2cc(F)ccc12 [Birinapant] | -329 | -1400
23 | Cc1[nH]c(/C=C2\C(=O)Nc3ccccc32)c(C)c1CCC(=O)O [Orantinib] + CC[C@H](NC(=O)[C@H](C)NC)C(=O)N1C[C@@H](O)C[C@H]1Cc1c(-c2[nH]c3cc(F)ccc3c2C[C@@H]2C[C@H](O)CN2C(=O)[C@H](CC)NC(=O)[C@H](C)NC)[nH]c2cc(F)ccc12 [Birinapant] | 23.6 | –
24 | COC(=O)N[C@H](C(=O)N[C@@H](Cc1ccccc1)[C@@H](O)CN(Cc1ccc(-c2ccccn2)cc1)NC(=O)[C@@H](NC(=O)OC)C(C)(C)C)C(C)(C)C [Atazanavir sulfate] + CC[C@H](NC(=O)[C@H](C)NC)C(=O)N1C[C@@H](O)C[C@H]1Cc1c(-c2[nH]c3cc(F)ccc3c2C[C@@H]2C[C@H](O)CN2C(=O)[C@H](CC)NC(=O)[C@H](C)NC)[nH]c2cc(F)ccc12 [Birinapant] | 154 | –
